Data reported in PubChem BioAssay.
Calls of active or inactive are those of the source.

How the values were obtained:
[1] = anti-His antibody binders, primary screen, artefact control for SMM control protein annotation, biochemical, small-molecule microarray, 635 nm fluorescence (AID 1128); conditions: anti-His Alexa647 antibody binding, higher = more signal;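 also: score merges feature fluorescence with signal-to-noise for each printed compound spot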
[2] = tested on: Human papillomavirus type 1a E7 protein (residues 1-88); assay: HPV1a E7 small-molecule binders, primary screen, biochemical, small-molecule microarray, residues 1-88, 635 nm (AID 1129); conditions: small-molecule microarray binding, fluorescence 635 nm; higher = more signal
[3] = target: Focal adhesion kinase 1 (Homo sapiens) (UniProt Q05397); assay: small-molecule microarray binders of FAK, primary screen, biochemical, 635/667 nm fluorescence, BSA, DTT (AID 1130); conditions: PTK2 binding, 635 nm fluorescence, higher = more signal;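 also: composite of spot emission at 667 nm and signal to noise over triplicate slides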
[4] = tested on: Fibrinogen (Alexa647-labelled); assay: fibrinogen binders on compound microarrays, profiling panel, artefact control for SMM control-protein annotation, biochemical, small-molecule microarray, 635/667 nm fluorescence (AID 1131); conditions: fibrinogen-A647 binding fluorescence, higher = more signal;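 also: z-score merges 667 nm fluorescence with per-spot signal-to-noise over triplicate slides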
[5] = target: Follistatin (Homo sapiens) (UniProt P19883); assay: follistatin binders on small-molecule microarrays, primary screen, biochemical, small-molecule microarray, 635/667 nm fluorescence (AID 1132); conditions: FST binding, 635 nm fluorescence, higher = more signal
[6] = target: Fibroblast growth factor 2 (Homo sapiens) (UniProt P09038); assay: FGF2 binders on small-molecule microarrays, primary screen, biochemical, small-molecule microarray, 635/667 nm fluorescence (AID 1133); conditions: small-molecule microarray binding, FGF2, fluorescence 635/667; higher = more signal
[7] = mitochondrial membrane potential change in A549 cells, profiling panel, cell-based, JC-1 fluorescence, basal, 24 h, 100 nL (AID 1138); conditions: higher = more signal;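 also: A549 lung adenocarcinoma cells under basal conditions with no added stimulus; test concentration not given here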
Lefty1 = Lefty1 binders on small-molecule microarrays, primary screen, biochemical, small-molecule microarray, 635/667 nm fluorescence (AID 1139); conditions: small-molecule microarray binding, fluorescence 635/667; higher = more signal
[8] = tested on: wheat germ agglutinin (Triticum aestivum), Alexa647-labelled; assay: wheat germ agglutinin binders on compound microarrays, profiling panel, artefact control for SMM control-protein annotation, biochemical, small-molecule microarray, 635/667 nm fluorescence (AID 1140); conditions: WGA-A647 binding, 635 nm fluorescence, higher = more signal;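 also: score merges 667 nm feature emission with signal to noise over triplicate slides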
[9] = target: Luciferin 4-monooxygenase (Photinus pyralis) (UniProt P08659); assay: firefly luciferase enzyme inhibitors, primary screen, biochemical, luminescence, purified enzyme, 2006 set (AID 1141); conditions: SteadyGlo luminescence, 30 min, higher = more signal, called active from +8 up or from −8 down;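 also: cell-free assay with purified firefly luciferase at 100 ng per well in PBS; test concentration not given here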
Chain of Luciferin 4-monooxygenase (Photinus pyralis) (P08659 whole entry, looked up): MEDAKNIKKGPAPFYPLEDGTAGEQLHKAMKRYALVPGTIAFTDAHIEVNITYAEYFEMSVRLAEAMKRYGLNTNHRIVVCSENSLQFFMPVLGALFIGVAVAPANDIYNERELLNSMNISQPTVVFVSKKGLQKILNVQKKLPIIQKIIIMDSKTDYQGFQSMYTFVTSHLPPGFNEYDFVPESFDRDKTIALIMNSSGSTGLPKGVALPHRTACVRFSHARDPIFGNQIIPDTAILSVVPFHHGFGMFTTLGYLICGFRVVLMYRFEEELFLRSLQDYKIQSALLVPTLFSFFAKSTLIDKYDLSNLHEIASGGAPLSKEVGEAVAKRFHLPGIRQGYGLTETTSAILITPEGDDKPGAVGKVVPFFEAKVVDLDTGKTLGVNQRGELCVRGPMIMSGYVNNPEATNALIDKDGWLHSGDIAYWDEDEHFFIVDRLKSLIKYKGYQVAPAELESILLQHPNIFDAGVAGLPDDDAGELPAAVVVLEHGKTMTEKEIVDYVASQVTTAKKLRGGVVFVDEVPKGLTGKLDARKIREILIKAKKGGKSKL

Chain of Focal adhesion kinase 1 (Homo sapiens) (Q05397 whole entry, looked up): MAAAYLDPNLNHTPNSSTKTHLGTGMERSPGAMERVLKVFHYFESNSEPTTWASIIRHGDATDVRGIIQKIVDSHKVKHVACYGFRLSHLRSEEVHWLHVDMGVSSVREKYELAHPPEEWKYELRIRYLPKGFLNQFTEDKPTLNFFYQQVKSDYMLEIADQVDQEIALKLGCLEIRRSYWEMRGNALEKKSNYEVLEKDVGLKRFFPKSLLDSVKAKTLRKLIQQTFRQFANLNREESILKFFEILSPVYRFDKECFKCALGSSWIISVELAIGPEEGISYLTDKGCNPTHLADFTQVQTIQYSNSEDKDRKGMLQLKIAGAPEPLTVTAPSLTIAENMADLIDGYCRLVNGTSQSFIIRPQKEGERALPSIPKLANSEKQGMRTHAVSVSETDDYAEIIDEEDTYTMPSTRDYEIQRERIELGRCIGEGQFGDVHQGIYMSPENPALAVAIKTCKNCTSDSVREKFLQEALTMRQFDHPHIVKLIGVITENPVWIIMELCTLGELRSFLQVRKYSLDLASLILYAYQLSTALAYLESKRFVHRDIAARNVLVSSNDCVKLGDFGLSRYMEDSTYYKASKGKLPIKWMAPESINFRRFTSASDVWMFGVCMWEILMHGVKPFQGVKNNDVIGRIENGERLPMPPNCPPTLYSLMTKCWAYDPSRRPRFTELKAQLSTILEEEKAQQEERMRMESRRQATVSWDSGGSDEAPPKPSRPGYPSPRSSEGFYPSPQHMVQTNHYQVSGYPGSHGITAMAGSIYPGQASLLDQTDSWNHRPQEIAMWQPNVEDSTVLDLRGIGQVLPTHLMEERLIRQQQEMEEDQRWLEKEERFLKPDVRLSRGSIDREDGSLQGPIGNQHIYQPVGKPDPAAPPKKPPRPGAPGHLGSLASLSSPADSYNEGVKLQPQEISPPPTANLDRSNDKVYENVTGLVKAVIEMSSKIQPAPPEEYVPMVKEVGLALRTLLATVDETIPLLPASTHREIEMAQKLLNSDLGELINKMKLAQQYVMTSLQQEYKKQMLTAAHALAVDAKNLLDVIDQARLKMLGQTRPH
Chain of Follistatin (Homo sapiens) (P19883 whole entry, looked up): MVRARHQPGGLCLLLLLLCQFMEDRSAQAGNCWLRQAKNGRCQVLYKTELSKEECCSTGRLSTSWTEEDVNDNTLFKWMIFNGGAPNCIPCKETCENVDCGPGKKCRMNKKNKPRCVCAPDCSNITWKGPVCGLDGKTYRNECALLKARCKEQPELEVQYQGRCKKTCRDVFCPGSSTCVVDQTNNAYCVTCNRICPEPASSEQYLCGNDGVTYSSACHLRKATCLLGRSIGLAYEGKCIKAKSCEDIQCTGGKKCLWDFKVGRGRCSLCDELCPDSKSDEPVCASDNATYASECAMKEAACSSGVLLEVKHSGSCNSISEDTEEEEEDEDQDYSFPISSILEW
Chain of Fibroblast growth factor 2 (Homo sapiens) (P09038 whole entry, looked up): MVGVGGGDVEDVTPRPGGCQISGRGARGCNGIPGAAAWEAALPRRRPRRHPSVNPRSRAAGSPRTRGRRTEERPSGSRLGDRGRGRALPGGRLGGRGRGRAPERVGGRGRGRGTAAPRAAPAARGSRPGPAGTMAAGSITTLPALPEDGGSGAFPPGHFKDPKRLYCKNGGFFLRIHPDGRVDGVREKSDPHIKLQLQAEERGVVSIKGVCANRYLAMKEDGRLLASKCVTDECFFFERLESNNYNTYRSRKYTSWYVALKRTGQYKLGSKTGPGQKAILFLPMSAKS

Compound: C=CCNC(=O)[C@H]1[C@@H]2C(=O)O[C@@H](c3ccccc3)[C@@H](c3ccccc3)N2[C@@H](c2ccc(OCCO)cc2)[C@]12C(=O)Nc1ccc(C#CCNC(N)=O)cc12
- composite z-score [1]: -0.293
- composite z-score [2]: 1.15
- composite z-score [3]: 0.0494
- composite z-score [4]: 0.936
- composite z-score [5]: 1.41
- composite z-score [6]: 1.05
- z-score [7]: -0.837
- composite z-score (Lefty1): 0.767
- composite z-score [8]: 0.912
- z-score [9]: -0.0338 (inactive)

Compound: C=C(COC)C(=O)CC[C@@H](OC(=O)c1cccnc1)c1ccccc1OCCO
- composite z-score [1]: 2.06
- composite z-score [2]: 0.284
- composite z-score [3]: -0.54
- composite z-score [4]: 0.555
- composite z-score [5]: 0.974
- composite z-score [6]: 1
- z-score [7]: -0.0536
- composite z-score (Lefty1): 0.139
- composite z-score [8]: 0.287
- z-score [9]: -5.44 (inactive)

Compound: COC(=O)[C@@]1(Cc2ccc(F)cc2)[C@H]2c3cc(C(=O)N4CCCC4)n(CC4CC4)c3C[C@H]2CN1C(=O)c1ccccc1
- composite z-score [1]: 2.46
- composite z-score [2]: 1.28
- composite z-score [3]: 0.467
- composite z-score [4]: 1.03
- composite z-score [5]: 1.26
- composite z-score [6]: 0.107
- z-score [7]: 0.699
- composite z-score (Lefty1): -0.39
- composite z-score [8]: 0.718
- z-score [9]: 1.35 (inactive)

Compound: CO[C@H]1O[C@H](CO)[C@@H](OC(=O)c2ccc(Br)cc2)[C@@H]2OC(=O)[C@H](Cc3ccccc3)C/C=C/C[C@@H](Cc3ccccc3)C(=O)O[C@@H]12
- composite z-score [1]: 0.478
- composite z-score [2]: 0.817
- composite z-score [3]: 0.703
- composite z-score [4]: 0.135
- composite z-score [5]: 0.84
- composite z-score [6]: 1.37
- z-score [7]: 0.0305
- composite z-score (Lefty1): 0.416
- composite z-score [8]: -0.0716
- z-score [9]: 0.659 (inactive)

Compound: COCC1=C2[C@@H](CCc3ccccc3)OB(O)C[C@@H]2[C@@H]2C(=O)N(C)C(=O)[C@@H]2C1
- composite z-score [1]: 0.0751
- composite z-score [2]: 0.003
- composite z-score [3]: 0.164
- composite z-score [4]: 0.353
- composite z-score [5]: 0.309
- composite z-score [6]: 0.833
- z-score [7]: -0.0837
- composite z-score (Lefty1): 0.0961
- composite z-score [8]: -0.098
- z-score [9]: -0.171 (inactive)

Compound: O=C(CS)NCCCCCCNC(=O)[C@@H]1C[C@@H]2C(=O)NCC(=O)N2[C@@H]1c1ccc(O)cc1
- composite z-score [1]: 2.52
- composite z-score [2]: -0.41
- composite z-score [3]: 0.0509
- composite z-score [4]: -0.975
- composite z-score [5]: 0.526
- composite z-score [6]: 1.18
- z-score [7]: 0.601
- composite z-score (Lefty1): -0.628
- composite z-score [8]: -0.498
- z-score [9]: -1.38 (inactive)

Compound: CC1(C)C(=O)C(c2ccccc2)=C2CN3C(=O)N(CCc4ccccc4)C(=O)C3(Cc3ccc(F)cc3)C=C21 (stereo not given)
- composite z-score [1]: 1.47
- composite z-score [2]: 0.324
- composite z-score [3]: -0.104
- composite z-score [4]: -0.402
- composite z-score [5]: 0.0178
- composite z-score [6]: -0.979
- z-score [7]: -0.593
- composite z-score (Lefty1): -0.784
- composite z-score [8]: 0.432
- z-score [9]: 0.907 (inactive)

Compound: COCCOC(=O)N1C(=O)[C@@]2(c3cc(C#CCNC(N)=O)ccc31)[C@H](c1ccc(O)cc1)N1[C@H](c3ccccc3)[C@H](c3ccccc3)OC(=O)[C@H]1[C@@H]2C(N)=O
- composite z-score [1]: -0.685
- composite z-score [2]: -0.703
- composite z-score [3]: -0.529
- composite z-score [4]: -1.39
- composite z-score [5]: -1.91
- composite z-score [6]: -0.93
- z-score [7]: 0.902
- composite z-score (Lefty1): -1.72
- composite z-score [8]: -1.18
- z-score [9]: -1.03 (inactive)

Compound: C=C[C@@H](OC)[C@H](OC(=O)Nc1ccc(OC)cc1)c1ccc(OC)c(O)c1
- composite z-score [1]: 0.122
- composite z-score [2]: -1.06
- composite z-score [3]: -0.384
- composite z-score [4]: -1.1
- composite z-score [5]: 0.0112
- composite z-score [6]: -0.685
- z-score [7]: 0.232
- composite z-score (Lefty1): -0.396
- composite z-score [8]: -0.0358
- z-score [9]: -0.737 (inactive)

Compound: CCC(CC)C(O)C1C=CC2C(=O)N(c3ccccc3)C(=O)C2N1Nc1ccc([N+](=O)[O-])cc1 (stereo not given)
- composite z-score [1]: 0.838
- composite z-score [2]: 1.23
- composite z-score [3]: 1.19
- composite z-score [4]: 0.895
- composite z-score [5]: 0.081
- composite z-score [6]: -0.348
- z-score [7]: -1.38
- composite z-score (Lefty1): 0.138
- composite z-score [8]: 1.11
- z-score [9]: 1.14 (inactive)

Compound: Cc1ccc(S[C@]2(C(=O)NC(C)C)CC(=O)N(C(C)C)[C@@H]2c2ccc(CO)cc2I)cc1
- composite z-score [1]: -0.893
- composite z-score [2]: -0.0049
- composite z-score [3]: 1.58
- composite z-score [4]: 0.351
- composite z-score [5]: -0.077
- composite z-score [6]: -0.471
- z-score [7]: 1.28
- composite z-score (Lefty1): -0.18
- composite z-score [8]: 0.169
- z-score [9]: 1.11 (inactive)

Compound: NCCCCCNC(=O)[C@H]1C[C@H]2C(=O)N[C@@H](Cc3ccccc3)C(=O)N2[C@H]1c1ccc(O)cc1
- composite z-score [1]: 1.61
- composite z-score [2]: 0.756
- composite z-score [3]: -0.506
- composite z-score [4]: 0.94
- composite z-score [5]: 1.4
- composite z-score [6]: 0.169
- z-score [7]: -0.421
- composite z-score (Lefty1): 0.765
- composite z-score [8]: 0.81
- z-score [9]: -1.35 (inactive)

Compound: C=C(/C(=C/C[C@H](OC(=O)c1ccncc1)c1ccccc1OCCO)c1cnc2ccccc2c1)C(C)C
- composite z-score [1]: 1.23
- composite z-score [2]: 1.22
- composite z-score [3]: 0.374
- composite z-score [4]: 0.958
- composite z-score [5]: 1.39
- composite z-score [6]: 1.42
- z-score [7]: 0.707
- composite z-score (Lefty1): 1.39
- composite z-score [8]: 0.846
- z-score [9]: -0.177 (inactive)

Compound: COCC(=C=CC[C@@H](O)c1cccc(OCCO)c1)CCO
- composite z-score [1]: -0.128
- composite z-score [2]: -0.113
- composite z-score [3]: -0.128
- composite z-score [4]: 0.984
- composite z-score [5]: 0.734
- composite z-score [6]: 0.377
- z-score [7]: 0.293
- composite z-score (Lefty1): 0.565
- composite z-score [8]: 1.1
- z-score [9]: -1.31 (inactive)

Compound: C=CCNC(=O)[C@@H]1[C@H]2C(=O)O[C@H](c3ccccc3)[C@H](c3ccccc3)N2[C@H](c2ccc(O)cc2)[C@@]12C(=O)Nc1ccc(C#CCC(C(=O)OC)C(=O)OC)cc12
- composite z-score [1]: -0.414
- composite z-score [2]: 1.2
- composite z-score [3]: 0.267
- composite z-score [4]: 0.0847
- composite z-score [5]: 1.24
- composite z-score [6]: 0.464
- z-score [7]: -1.22
- composite z-score (Lefty1): 0.147
- composite z-score [8]: 0.0307
- z-score [9]: -0.108 (inactive)

Compound: CCCCCCCCCCC(O)C1C=CC2C(=O)N(c3ccccc3)C(=O)C2N1Nc1ccccc1F (stereo not given)
- composite z-score [1]: 0.0112
- composite z-score [2]: 0.399
- composite z-score [3]: 0.674
- composite z-score [4]: 0.415
- composite z-score [5]: -0.348
- composite z-score [6]: -0.591
- z-score [7]: -0.127
- composite z-score (Lefty1): -0.833
- composite z-score [8]: 0.472
- z-score [9]: 0.422 (inactive)

Compound: Cc1nc2cc(Br)ccc2c(=O)n1Cc1cccc(O)c1
- composite z-score [1]: 0.391
- composite z-score [2]: 0.941
- composite z-score [3]: 0.872
- composite z-score [4]: 0.539
- composite z-score [5]: 1.38
- composite z-score [6]: 1.81
- z-score [7]: 0.287
- composite z-score (Lefty1): 1.22
- composite z-score [8]: 0.334
- z-score [9]: 6.4 (inactive)
